# Compound activity deposited in PubChem by The Scripps Research Institute Molecular Screening Center.
# MITF inh = blocks human microphthalmia-associated transcription factor; O75030; AlphaScreen MITF homodimerization, bead proximity signal; inhibition, % at 2.6 µM; 650,000 tested, 0.91% active; AID 1259374; in the data active = inhibition above about 50%;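 note: 0% = vehicle wells with protein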
# FBW7 act = human FBW7 E3 ligase activation, primary screen; AlphaScreen FBW7–phospho-cyclin E peptide binding, activator screen; normalized activity (activation), % at 26.1 µM; 650,000 tested, 0.13% active; in the data active = normalized activity above about 1.9%;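 note: purified mutant Fbw7 with reduced substrate affinity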
# TEAD-YAP block = TEAD-YAP interaction inhibition. AID 1259422. HEK-TIYL cells, TEAD-Gal4/YAP UAS-luciferase luminescence. 640,000 tested, 1.4% active. inhibition, % at 9.12 µM; in the data active = inhibition above about 32%;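 note: 0% = median of test compound wells and 100% = reference inhibitor wells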
# GPR151 ag = activators of human GPR151; Q8TDV0; PathHunter beta-arrestin GPR151 cells, luminescence; activation, % at 11.2 µM; 650,000 tested, 1% active; AID 1508602; in the data active = activation above about 4.9%;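 note: 0% = median of compound wells and 100% = cells with positive control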
# Target sequence (Q8TDV0 whole entry, looked up): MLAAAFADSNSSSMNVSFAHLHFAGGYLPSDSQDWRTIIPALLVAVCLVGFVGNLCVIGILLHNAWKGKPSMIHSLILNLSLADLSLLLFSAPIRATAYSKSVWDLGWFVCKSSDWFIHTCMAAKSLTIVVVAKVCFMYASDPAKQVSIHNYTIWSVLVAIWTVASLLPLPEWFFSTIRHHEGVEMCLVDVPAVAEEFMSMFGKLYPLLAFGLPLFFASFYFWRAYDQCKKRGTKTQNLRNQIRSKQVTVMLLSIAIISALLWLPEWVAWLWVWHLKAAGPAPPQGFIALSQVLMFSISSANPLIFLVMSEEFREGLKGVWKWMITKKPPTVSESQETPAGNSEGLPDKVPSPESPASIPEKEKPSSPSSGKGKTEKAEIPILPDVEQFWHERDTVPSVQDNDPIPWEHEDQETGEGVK
# * marks the source's active call; other numbers are inactive results; · = no result given. Sampled rows, rich in hits. Any-hit rate of the full collection: about 3.5%.
SMILES,MITF inh,FBW7 act,TEAD-YAP block,GPR151 ag
COC(=O)c1[nH]c2c(c1C)C(=O)CC(c1ccc(F)cc1)C2 (stereo not drawn),-1.5,-0.1,40.1*,0.7
C[C@H](Nc1ccc(C(F)(F)F)cc1[N+](=O)[O-])C(=O)Nc1nc2ccccc2[nH]1,-4.2,-0.3,32.5*,0.1
Cc1cc(NCCOc2ccccc2)nc(Nc2ccncn2)n1,18.3,0.1,-22.3,-3.2
Cc1cccc2cc(CN(Cc3ccco3)C(=O)C(F)(F)F)c(=O)[nH]c12,-16.4,0.0,61.0*,-0.8
CCN(CC)C(=O)C(C)N(c1ccc(Oc2ccccc2)cc1)S(C)(=O)=O (stereo not drawn),19.0,0.0,7.5,1.8
CC(=O)N(C)C1=C(N2CCOCC2)C(=O)c2ccccc2C1=O,0.7,0.3,83.8*,-2.3
Cc1ccc2nc(-c3ccc(NC(=O)C4CCCN4S(C)(=O)=O)cc3)sc2c1 (stereo not drawn),13.7,0.2,49.5*,-0.9
CCOc1ccc(N(C(C)C(=O)Nc2ccccc2OCC)S(C)(=O)=O)cc1 (stereo not drawn),9.2,-0.1,53.9*,-0.1
O=C(N/N=C/c1ccc(O)c(O)c1O)C1COc2ccccc2O1 (stereo not drawn),55.3*,-1.2,-2.5,-0.3
COc1ccc(OC)c(C2C(C#N)=C(N)Oc3c2ccc2ccccc32)c1 (stereo not drawn),5.4,0.2,51.0*,-1.7
Cc1cc(OCC(=O)NNC(=O)CCc2ccccc2)ccc1Br,6.8,2.3*,5.9,-0.7
COc1cc(Br)cc(/C=N/NC(=O)c2cc(C)[nH]n2)c1O,55.0*,-0.1,18.6,0.7
CC(=O)Nc1ccc(S(=O)(=O)Oc2ccc(C=O)cc2Br)cc1,-20.6,0.0,-3.1,-1.0
COC(=O)c1ccccc1NC(=S)N1CCC(C(=O)c2ccc3c(c2)OCCO3)CC1,4.9,-0.4,1.6,0.8
N#Cc1c(NCc2ccc(Cl)cc2)nc(=O)n2ccccc12,-5.7,0.1,2.1,0.9
c1cncc(CNc2nc(NCCN3CCOCC3)c3ncn(-c4ccsc4)c3n2)c1,-10.3,-0.1,-1.5,-0.5
CCC(C)(C)n1nnnc1CN1CCC(c2nc3ccc(Cl)cc3[nH]2)CC1,20.4,0.3,34.7*,0.6
C=CCOc1cccc(/C=C2\C(=O)N(CCc3ccc(OC)c(OC)c3)C(C)=C2C(=O)OC)c1,60.7*,-0.1,-12.7,0.1
O=C(Nc1cccc(Br)c1)c1cc(S(=O)(=O)N2CCCC2)ccc1Cl,10.4,0.5,35.2*,-1.0
C/C(=N/NC(=O)c1ccccn1)c1cccs1,-9.7,0.1,66.1*,-5.3
CCOC(=O)CSc1nc2sc3c(c2c(=O)n1C1CCCCC1)CCN(C)C3,3.9,2.3*,15.2,-0.5
Cc1ccc(C(=O)N/N=C\c2cccc(OC(=O)c3ccco3)c2)cn1,-9.3,2.2*,1.2,1.7
COc1ccc(NC(=O)Cn2c(=O)oc3ccccc32)c(OC)c1,-2.7,0.1,4.9,-0.2
COc1cc(/C=c2\sc3nc4ccccc4n3c2=O)c(Br)c(Br)c1O,-2.2,-0.1,5.7,-0.7
CCCCn1c(N)c(N(CCC(C)C)C(=O)COC(=O)c2c(C)noc2C)c(=O)[nH]c1=O,12.7,0.2,4.9,1.0
SMILES,MITF inh,FBW7 act,TEAD-YAP block,GPR151 ag
COc1ccc(S(=O)(=O)Nc2cc3c4c(oc3c3ccccc23)CCCC4=O)cc1,12.5,0.0,55.6*,1.3
CCOCc1cc(CN2CCN(C3CCN(C(C)C)CC3)C(CCO)C2)ccc1OC (stereo not drawn),-9.7,-0.1,-14.4,1.3
COc1ccc(NC(=O)N2CCOc3ccc(C)cc32)cc1,1.5,0.7,-5.6,1.1
O=C(COc1ccc2ccccc2c1)NC1CCCC1,0.5,0.0,-43.7,-0.1
COCCn1c(C)cc(C(=O)COC(=O)c2cccc(O)c2)c1C,-5.5,-0.1,62.4*,-10.8
CCOC(=O)c1c(C)n(C)c2c1cc(OC(=O)COc1ccccc1C)c1ccccc12,25.3,0.1,-3.0,1.5
COc1ccccc1CNS(=O)(=O)c1ccc(F)c(C(=O)Nc2ccc(Cl)cc2)c1,0.9,-0.2,6.9,1.5
NC(=O)c1cnn(-c2ccnc(NC(=O)Cc3ccc(F)cc3)c2)c1,-16.6,0.5,75.5*,0.1
COc1ccccc1CNC(=O)CC1C(=O)NCCN1Cc1ccccc1C(F)(F)F (stereo not drawn),-6.8,0.0,7.8,0.1
Cc1cc2nccc(-c3ccc(-n4c(C)ccc4C)cc3)n2n1,1.7,1.3,2.5,0.4
COc1cccc2cc(-c3nc4ccccc4[nH]3)c(=Nc3ccc(-c4ccccc4)cc3)oc12,4.2,-0.2,-33.5,0.3
COc1cc(NC(=O)CCCCCN2C(=O)c3ccccc3C2=O)c(OC)cc1Cl,5.0,0.0,18.1,-0.3
COc1ccc(N=C2O/C(=C\c3sc(=S)n(CC4CCCO4)c3O)N=C2C#N)cc1 (stereo not drawn),51.7*,-0.5,9.1,-1.4
COc1ccc(CNC(=O)CCS(=O)(=O)c2ccc3c(c2)n(C)c(=O)c(=O)n3C)cc1,-10.9,-0.2,4.4,-0.1
C=CCn1c(SCC(=O)Nc2ccc(C(=O)OC)cc2)nc2sc3c(c2c1=O)CCCC3,6.5,0.0,-2.3,0.9
COc1ccccc1C(=O)N1CCN(c2ccc([N+](=O)[O-])c(NC3CC3)c2)CC1,-10.9,-0.3,11.6,1.7
O=C(Cc1ccc2c(c1)OCO2)Nc1cc(Nc2ccccc2-c2ncn[nH]2)c(C(F)(F)F)cn1,12.0,1.0,60.2*,-2.0
COc1ccc(CCNc2c(CCC(C)C)c(C)c(C#N)c3nc4ccccc4n23)cc1OC,5.3,1.0,2.9,0.8
O=C(NCCO)c1cc(N2CCC(N3CCOCC3)CC2)nc2ccccc12,-0.1,0.0,10.4,1.1
O=C(Nc1nc2ccccc2[nH]1)c1ccccc1F,3.4,0.1,89.0*,-9.2
COc1ccc(C2CC(=O)C3=C(C2)NC(C)=C(C(=O)OC2CCCC2)C3c2ccc(F)cc2)cc1OC (stereo not drawn),0.9,0.4,37.3*,-0.3
COc1ccc(-c2cc(=O)c3c(O)cc(OC)cc3o2)cc1,23.7,0.2,-59.7,-5.7
Cc1ccc(/C=N/NC(=O)C2COc3ccccc3O2)c(O)c1 (stereo not drawn),-18.8,-0.1,53.2*,-0.9
Cc1ccsc1/C=N/Nc1cccc(C(=O)O)c1,1.5,-0.3,47.5*,-5.9
CCOC(=O)c1ccc(Nc2c(N)c(=O)oc3ccccc23)cc1,2.9,-0.1,51.9*,0.4
SMILES,MITF inh,FBW7 act,TEAD-YAP block,GPR151 ag
O=C1c2ccccc2C(=O)N1CCc1cn2ccsc2n1,2.0,-0.1,-4.2,-0.6
CN(C)CCNC(=O)c1cc2c(s1)-c1ccccc1SC2,0.7,0.0,-33.1,-2.7
COc1ccc(Cl)cc1C(=O)Nc1ccc2oc(-c3ccc(C(C)(C)C)cc3)nc2c1,8.1,0.5,38.0*,-0.2
CC(C)CC(C(=O)N1CCN(C)CC1)N1C(=O)c2ccccc2C1=O (stereo not drawn),18.2,0.1,5.5,1.8
COC(CNC(=O)c1ccc2c(c1)N=C(C)c1c(C)ccc(C)c1S2)OC,1.0,-0.2,58.5*,-0.6
O=C(Nc1cccc(OC(=O)c2cccc(S(=O)(=O)N3CCOCC3)c2)c1)c1ccc(Br)cc1,5.6,0.0,34.7*,1.0
Cc1ccccc1C(=O)O/N=C(\N)c1ccccn1,9.4,-0.1,48.7*,-8.0
COc1ccc(C2C(C(=O)Nc3cc(C)c(Cl)cc3OC)c3ccccc3C(=O)N2Cc2ccc(F)cc2)cc1 (stereo not drawn),7.7,0.0,0.5,0.1
